According to PubChem BioAssay (Tox21):
Records with an inconclusive call do not appear. Where a call stands in place of a potency, no number is given. Calls of active or inactive are those of the source. Calls follow the shape of the dose curve; as a rule, active = well fitted cell-killing curve with a large enough effect in the repeat runs; inconclusive = weak or mixed curves, or effect the other way; inactive = flat fitted curve, though single readings scatter.

Assay: cAMP Responsive Elements (CRE) small molecule antagonists, cell-based qHTS assay: qHTS cell viability counter screen (AID 2060913); also: nearly all actives have a fitted effect of over 40% in size
Conditions: CRE-bla HEK293T viability, CellTiter-Glo luminescence, 5 h; series mostly up to 92.4 µM
Outline: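 Viability of NKH477-stimulated (0.25 uM final) CRE-bla HEK293T cells is measured by CellTiter-Glo luminescence following 3 hrs compound exposure at 37 C.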

Which Potency does the source give for CC(=O)[C@@]1(O)CC[C@H]2[C@@H]3CCC4=CC(=O)CC[C@]4(C)[C@H]3CC[C@@]21C here?
Its Potency is “inactive”.

For CC/C(=C\C(=N/O)C(N)=O)C(C)[N+](=O)[O-] (stereo not drawn), which Potency is on record?
The Potency was “inactive”.

With O=C(O)CC(=O)C(=O)O as the molecule, how does the Potency read?
Its Potency is “inactive”.

Which Potency does the source give for CCCCCCCC(OC)OC here?
The Potency was “inactive”.

With O=C(O)[C@@H]1CSCN1 as the molecule, how does the Potency read?
Its Potency is “inactive”.

For Nc1ccc(Cl)cc1[N+](=O)[O-], which Potency is on record?
The Potency was “inactive”.

Which Potency does the source give for CCCCCCC(C)Nc1ccc(Nc2ccccc2)cc1 (stereo not drawn) here?
Its Potency is “inactive”.

With c1ccc(Cc2ccccc2)cc1 as the molecule, how does the Potency read?
The Potency was “inactive”.

Which Potency does the source give for CC1=C(/C=C/C(C)=C/C=C/C(C)=C/C(=O)Nc2ccc(O)cc2)C(C)(C)CCC1 here?
The Potency was “inactive”.

For CO[C@@H]1[C@@H](O[C@@H]2O[C@H](C)[C@@H](O[C@H]3C[C@@](C)(O)[C@@H](O)[C@H](C)O3)[C@H](N(C)C)[C@H]2O)[C@@H](CC=O)C[C@@H](C)[C@@H](O[C@@H]2CC[C@H](N(C)C)[C@@H](C)O2)/C=C/C=C/C[C@@H](C)OC(=O)C[C@H]1OC(C)=O, which Potency is on record?
Its Potency is “inactive”.

For COC(C)COC(C)COC(C)CO (stereo not drawn), which Potency is on record?
Its Potency is “inactive”.

With Nc1c[n+](N2CCOCC2)no1 as the molecule, how does the Potency read?
Its Potency is “inactive”.

Which Potency does the source give for C=CCOC(=O)CCC1CCCCC1 here?
The Potency was “inactive”.

With Cc1ccc(O)c(C(C)(C)C)c1 as the molecule, how does the Potency read?
The Potency was “inactive”.

With COCCc1ccc(OCC2CO2)cc1 (stereo not drawn) as the molecule, how does the Potency read?
Its Potency is “inactive”.

For Clc1cc(Cl)nc(Cl)n1, which Potency is on record?
Its Potency is “inactive”.

For CCCOC(=O)c1ccc(C(=O)OCCC)nc1, which Potency is on record?
The Potency was “inactive”.

With CCOC(=O)NNc1ccc(N(CC)CC(C)O)nn1 (stereo not drawn) as the molecule, how does the Potency read?
Its Potency is “inactive”.

Which Potency does the source give for NC(=O)NNc1ccccc1 here?
The Potency was “inactive”.

Which Potency does the source give for C#CC(O)CCC (stereo not drawn) here?
The Potency was “inactive”.

Which Potency does the source give for CC(C)CC(=O)O here?
Its Potency is “inactive”.

With CC1(C)C(=O)N(Br)C(=O)N1Cl as the molecule, how does the Potency read?
The Potency was “inactive”.

Which Potency does the source give for O=CCc1ccccc1 here?
The Potency was “inactive”.

With C=Cc1ccncc1 as the molecule, how does the Potency read?
The Potency was “inactive”.

Which Potency does the source give for C=C(C)C1CC=C(C)C(=O)C1 (stereo not drawn) here?
The Potency was “inactive”.

For C=C(C)C1CC=C(C)CC1 (stereo not drawn), which Potency is on record?
Its Potency is “inactive”.

With CCC(=O)O[C@]1(C(=O)CCl)[C@@H](C)C[C@H]2[C@@H]3CCC4=CC(=O)C=C[C@]4(C)[C@@]3(F)[C@@H](O)C[C@@]21C as the molecule, how does the Potency read?
The Potency was “inactive”.

For CCOC(=O)C(=O)CCCCCCl, which Potency is on record?
Its Potency is “inactive”.

For CC(C)CO, which Potency is on record?
Its Potency is “inactive”.

Which Potency does the source give for Oc1cccc2c(O)cccc12 here?
Its Potency is “inactive”.

For N=C(N)c1ccc2cc(OC(=O)c3ccc(N=C(N)N)cc3)ccc2c1, which Potency is on record?
The Potency was “inactive”.

With CCCCC(=O)O[C@]1(C(=O)CO)[C@H](C)C[C@H]2[C@@H]3CCC4=CC(=O)C=C[C@]4(C)[C@@]3(F)[C@@H](O)C[C@@]21C as the molecule, how does the Potency read?
Its Potency is “inactive”.

Which Potency does the source give for CCOCC(O)COc1ccc(NC(=O)CC[S+](C)C)cc1 (stereo not drawn) here?
The Potency was “inactive”.

With Nc1ncnc2nc[nH]c12 as the molecule, how does the Potency read?
Its Potency is “inactive”.

Which Potency does the source give for CCCOC(=O)c1cc(O)c(O)c(O)c1 here?
Its Potency is “inactive”.

With O=C(Oc1cccc2cccnc12)c1ccccc1 as the molecule, how does the Potency read?
Its Potency is “inactive”.

Which Potency does the source give for CN(C)c1nc(N(C)C)nc(N(C)C)n1 here?
The Potency was “inactive”.

Which Potency does the source give for O=C(C1CCCCC1)N1CC(=O)N2CCc3ccccc3C2C1 (stereo not drawn) here?
The Potency was “inactive”.

Which Potency does the source give for FC(F)(F)C(F)(F)C(F)(F)C(F)(F)C(F)(F)C(F)(F)C(F)(F)C(F)(F)Br here?
The Potency was “inactive”.

Assay: cAMP Responsive Elements (CRE) small molecule agonists, cell-based qHTS assay: qHTS cell viability counter screen (AID 2060914); also: nearly all actives have a fitted effect of over 50% in size
Conditions: CRE-bla HEK293T viability, CellTiter-Glo luminescence, 5 h; series mostly up to 92.4 µM
Outline: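 In the same wells as the reporter read, viability of CRE-bla HEK 293T cells was quantified by CellTiter-Glo luminescence after a 3 h compound exposure.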

Which Potency does the source give for CC(=O)[C@@]1(O)CC[C@H]2[C@@H]3CCC4=CC(=O)CC[C@]4(C)[C@H]3CC[C@@]21C here?
Its Potency is “inactive”.

Which Potency does the source give for CC/C(=C\C(=N/O)C(N)=O)C(C)[N+](=O)[O-] (stereo not drawn) here?
Its Potency is “inactive”.

Which Potency does the source give for O=C(O)CC(=O)C(=O)O here?
Its Potency is “inactive”.

Which Potency does the source give for CCCCCCCC(OC)OC here?
Its Potency is “inactive”.

With O=C(O)[C@@H]1CSCN1 as the molecule, how does the Potency read?
The Potency was “inactive”.

For Nc1ccc(Cl)cc1[N+](=O)[O-], which Potency is on record?
The Potency was “inactive”.

With CCCCCCC(C)Nc1ccc(Nc2ccccc2)cc1 (stereo not drawn) as the molecule, how does the Potency read?
The Potency was “inactive”.

With c1ccc(Cc2ccccc2)cc1 as the molecule, how does the Potency read?
The Potency was “inactive”.

For CC1=C(/C=C/C(C)=C/C=C/C(C)=C/C(=O)Nc2ccc(O)cc2)C(C)(C)CCC1, which Potency is on record?
Its Potency is “inactive”.

With CO[C@@H]1[C@@H](O[C@@H]2O[C@H](C)[C@@H](O[C@H]3C[C@@](C)(O)[C@@H](O)[C@H](C)O3)[C@H](N(C)C)[C@H]2O)[C@@H](CC=O)C[C@@H](C)[C@@H](O[C@@H]2CC[C@H](N(C)C)[C@@H](C)O2)/C=C/C=C/C[C@@H](C)OC(=O)C[C@H]1OC(C)=O as the molecule, how does the Potency read?
Its Potency is “inactive”.

For COC(C)COC(C)COC(C)CO (stereo not drawn), which Potency is on record?
The Potency was “inactive”.

For Nc1c[n+](N2CCOCC2)no1, which Potency is on record?
The Potency was “inactive”.

With C=CCOC(=O)CCC1CCCCC1 as the molecule, how does the Potency read?
Its Potency is “inactive”.

For Cc1ccc(O)c(C(C)(C)C)c1, which Potency is on record?
The Potency was “inactive”.

Which Potency does the source give for COCCc1ccc(OCC2CO2)cc1 (stereo not drawn) here?
Its Potency is “inactive”.

With Clc1cc(Cl)nc(Cl)n1 as the molecule, how does the Potency read?
The Potency was “inactive”.

With CCCOC(=O)c1ccc(C(=O)OCCC)nc1 as the molecule, how does the Potency read?
The Potency was “inactive”.

With CCOC(=O)NNc1ccc(N(CC)CC(C)O)nn1 (stereo not drawn) as the molecule, how does the Potency read?
The Potency was “inactive”.

With NC(=O)NNc1ccccc1 as the molecule, how does the Potency read?
The Potency was “inactive”.

With C#CC(O)CCC (stereo not drawn) as the molecule, how does the Potency read?
The Potency was “inactive”.

With CC(C)CC(=O)O as the molecule, how does the Potency read?
The Potency was “inactive”.

For CC1(C)C(=O)N(Br)C(=O)N1Cl, which Potency is on record?
Its Potency is “inactive”.

For O=CCc1ccccc1, which Potency is on record?
The Potency was “inactive”.

Which Potency does the source give for C=Cc1ccncc1 here?
Its Potency is “inactive”.

For C=C(C)C1CC=C(C)C(=O)C1 (stereo not drawn), which Potency is on record?
Its Potency is “inactive”.

For C=C(C)C1CC=C(C)CC1 (stereo not drawn), which Potency is on record?
The Potency was “inactive”.

With CCC(=O)O[C@]1(C(=O)CCl)[C@@H](C)C[C@H]2[C@@H]3CCC4=CC(=O)C=C[C@]4(C)[C@@]3(F)[C@@H](O)C[C@@]21C as the molecule, how does the Potency read?
Its Potency is “inactive”.

Which Potency does the source give for CCOC(=O)C(=O)CCCCCCl here?
Its Potency is “inactive”.

Which Potency does the source give for CC(C)CO here?
The Potency was “inactive”.

With Oc1cccc2c(O)cccc12 as the molecule, how does the Potency read?
Its Potency is “inactive”.

With N=C(N)c1ccc2cc(OC(=O)c3ccc(N=C(N)N)cc3)ccc2c1 as the molecule, how does the Potency read?
The Potency was “inactive”.

Which Potency does the source give for CCCCC(=O)O[C@]1(C(=O)CO)[C@H](C)C[C@H]2[C@@H]3CCC4=CC(=O)C=C[C@]4(C)[C@@]3(F)[C@@H](O)C[C@@]21C here?
The Potency was “inactive”.

Which Potency does the source give for CCOCC(O)COc1ccc(NC(=O)CC[S+](C)C)cc1 (stereo not drawn) here?
The Potency was “inactive”.

Which Potency does the source give for Nc1ncnc2nc[nH]c12 here?
Its Potency is “inactive”.

For CCCOC(=O)c1cc(O)c(O)c(O)c1, which Potency is on record?
Its Potency is “inactive”.

Which Potency does the source give for O=C(Oc1cccc2cccnc12)c1ccccc1 here?
The Potency was “inactive”.

With CN(C)c1nc(N(C)C)nc(N(C)C)n1 as the molecule, how does the Potency read?
Its Potency is “inactive”.

With O=C(C1CCCCC1)N1CC(=O)N2CCc3ccccc3C2C1 (stereo not drawn) as the molecule, how does the Potency read?
The Potency was “inactive”.

With FC(F)(F)C(F)(F)C(F)(F)C(F)(F)C(F)(F)C(F)(F)C(F)(F)C(F)(F)Br as the molecule, how does the Potency read?
The Potency was “inactive”.
